# FBW7 activator = activators of human E3 ligase FBW7; Q969H0; AlphaScreen FBW7–phospho-cyclin E peptide binding, activator screen; normalized activity (activation), % at 26.1 µM; actives 0.13% (n = 650,000); in the data active means normalized activity above about 1.9%;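 further: purified mutant Fbw7 with reduced substrate affinity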
# GPR151 activ = activators of human GPR151. activation, % at 11.2 µM. Q8TDV0. actives 1% (n = 650,000). AID 1508602. PathHunter beta-arrestin GPR151 cells, luminescence; in the data active means activation above about 4.9%;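 further: 0% = median of compound wells and 100% = cells with positive control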
# Target sequence (Q8TDV0 whole entry, looked up): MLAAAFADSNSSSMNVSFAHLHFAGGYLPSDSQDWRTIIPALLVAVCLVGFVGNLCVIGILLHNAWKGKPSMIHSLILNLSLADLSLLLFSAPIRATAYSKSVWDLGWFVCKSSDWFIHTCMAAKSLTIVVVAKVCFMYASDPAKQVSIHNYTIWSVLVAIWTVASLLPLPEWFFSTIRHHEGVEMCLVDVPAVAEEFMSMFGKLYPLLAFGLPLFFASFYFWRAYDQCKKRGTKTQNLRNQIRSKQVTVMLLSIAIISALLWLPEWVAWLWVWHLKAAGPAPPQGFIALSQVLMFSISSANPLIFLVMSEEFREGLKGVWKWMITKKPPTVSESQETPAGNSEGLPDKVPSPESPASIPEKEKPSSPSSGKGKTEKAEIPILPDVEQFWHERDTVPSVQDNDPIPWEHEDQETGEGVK
# MITF primary = human MITF inhibition, primary screen; inhibition, % at 2.6 µM; AlphaScreen MITF homodimerization, bead proximity signal; O75030; actives 0.91% (n = 650,000); in the data active means inhibition above about 50%;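 further: 0% = vehicle wells with protein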
# TEAD-YAP block = TEAD-YAP interaction inhibition; inhibition, % at 9.12 µM; actives 1.4% (n = 640,000); HEK-TIYL cells, TEAD-Gal4/YAP UAS-luciferase luminescence; in the data active means inhibition above about 32%;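 further: 0% = median of test compound wells and 100% = reference inhibitor wells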
# GPR151 conf act = human GPR151 activation, confirmation screen; shares compounds with GPR151 activ; activation, % at 11.2 µM; 6,700 tested, under 10 active; AID 1508609; GPR151 PathHunter beta-arrestin cells, luminescence, 90 min; % of EA-reagent control over plate median;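 active means mean percent activation across replicates above the confirmation screen cutoff of 4.91%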
# GPR119 ag = counter-screen for GPR151 activators: effect on human GPR119; shares compounds with GPR151 activ; GPR119 PathHunter beta-arrestin cells, luminescence, 90 min; 0 = compound-well median, 100 = enzyme-acceptor control; activation, % at 11.2 µM; actives 0.3% (n = 6,700); AID 1508611;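 active means mean percent activation in the counterscreen above 29.09%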;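 further: counterscreen on off-target GPR119 to flag nonselective hits from the GPR151 activator screen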
# * hit, by the source's call; · = not tested or not shown; ! = not active in a repeat. An excerpt weighted towards active compounds, which were near 3.5% of everything screened.
SMILES,FBW7 activator,GPR151 activ,MITF primary,TEAD-YAP block,GPR151 conf act,GPR119 ag
COc1cc(=O)n2c(c1C(=O)NCc1ccsc1)CCN(C(=O)c1nonc1C)CC2,0,10*,-5,-5,0,11
COC(=O)c1c(NC(=O)c2cc(-c3ccc(CC(C)C)cc3)nc3ccccc23)sc(C)c1-c1ccccc1,1,5.1*,14,4,2,17
CCCCN(/C=N/S(=O)(=O)c1ccccc1)CCCC,0,11*,48,3,0,2
O=C(CCl)Nc1c(C(O)(C(F)(F)F)C(F)(F)F)ccc2ccccc12,0,2,0,12,·,·
C[C@H]1C[C@@H]2[C@H]([C@@H](O)C[C@@]3(C)[C@H]2CC[C@]3(O)C(=O)CO)[C@@]2(C)C=CC(=O)C=C12,0,6.9*!,3,·,0,0
Clc1nn2cnnc2c2ccccc12,0,6.9*,0,-2,0,-7
N#Cc1ccccc1NC(=O)CSc1ccc([N+](=O)[O-])cn1,0,-1,23,11,·,·
CC1CCC(Nc2nc3ccccc3c3nc(-c4cccnc4)nn23)CC1 (stereo not drawn),0,8.1*,-1,-2,1,10
Cc1cc(C)nc(SCC(=O)Nc2nc3ccccc3s2)n1,0,-1,-5,-4,·,·
CN1CCN(CCOCCOc2ccc(Cl)cc2)CC1,0,0,36,-1,·,·
CCN(CC)C(=O)c1sc(N)c(C(=O)OC(C)C)c1C,0,16*,12,0,0,3
CCOC(=O)c1ccccc1NC(=O)CC(C)CC(=O)O (stereo not drawn),0,5.9*,5,-6,1,5
CCOc1ccc(Cl)cc1S(=O)(=O)N1CCN(c2ccc(F)cc2)CC1,0,5.0*,2,12,0,-3
O=c1[nH]c(Cc2ccccc2)nc2c1C1(CCCCC1)Cc1ccccc1-2,0,5.1*,-18,-7,1,14
NC(=S)N/N=C/c1c2ccccc2cc2ccccc12,1,-1,4,13,·,·
CC(C)C(N=C1NS(=O)(=O)c2ccccc21)C(=O)O (stereo not drawn),1,0,2,7,·,·
COc1ccc(CCNc2cc(N3CCN(C(=O)c4ccc(Br)cc4)CC3)ccc2[N+](=O)[O-])cc1OC,0,-1,-7,-3,·,·
COc1cc(C(=O)Nc2ccccc2-c2nnn(CC(N)=O)n2)cc(OC)c1OC,0,0,3,10,·,·
COc1cccc(N/C(=N/c2nc(C)cc(C)n2)NC(=O)Nc2ccc(Cl)cc2)c1,0,-1,7,6,·,·
COc1cccc(NC(=O)CSC2=C(C#N)C(c3ccccc3OC)CC(=O)N2)c1 (stereo not drawn),0,1,22,-6,·,·
CC1=C(C(=O)Nc2ccccc2)C(c2ccco2)C(C#N)=C(SCC(=O)Nc2ccc(F)cc2)N1 (stereo not drawn),0,5.9*,16,4,0,14
O=C(Cc1ccccc1[N+](=O)[O-])NNC(=O)Nc1ccc2c(c1)OCO2,0,5.1*,-3,-12,1,-2
O=C(Oc1c(Br)cc(Cl)c2cccnc12)N1CCCCC1,0,0,-12,-11,·,·
CCCOc1ccc(NC(=O)CC2C(=O)N(c3ccc(Cl)cc3)C(=S)N2Cc2ccncc2)cc1 (stereo not drawn),0,6.3*,4,1,2,-6
Cc1ccc(S(=O)(=O)N2CC(O)CC2C(=O)O)cc1C (stereo not drawn),0,2,3,2,·,·
SMILES,FBW7 activator,GPR151 activ,MITF primary,TEAD-YAP block,GPR151 conf act,GPR119 ag
Cc1cc(C)cc(-n2nnc3c(=O)n(Cc4ccc(Cl)c(Cl)c4)cnc32)c1,0,-1,15,4,·,·
CCN1C=C\C(=C/C=C(/C=C/c2cc[n+](CC)cc2)c2cc[n+](CC)c3ccccc23)c2ccccc21,0,0,1,7,·,·
Cc1cccc(C(=O)NCCC(=O)O)c1,0,4,8,-10,·,·
CCOC(=O)C1(CCc2ccccc2)CCN(Cc2cnc(C)s2)CC1,0,9.8*,-2,-5,0,-6
Cc1ccc(Sc2cc(C(=O)NC3CC3)c3ccccc3n2)cc1,0,5.4*,3,1,0,-5
Cc1cc2c(c(=O)[nH]1)C(=O)O/C2=C\c1c(C)[nH]c(C#N)c1C,0,0,19,-2,·,·
O=C(CSc1ccsc1[N+](=O)[O-])N1CCN(c2ccccn2)CC1,0,5.3*,-3,-3,-1,-2
NS(=O)(=O)c1ccc(CCNC(=O)c2ccccc2Oc2ccccc2)cc1,-1,6.7*,-8,-1,-1,-4
N#C/C(=C\c1ccc(-c2cc(Cl)ccc2Cl)o1)C(=O)Nc1cccc2ncccc12,·,5.7*,-1,·,0,8
O=C(NCCN1CCOCC1)C1CCN(c2ccc(NCc3cccnc3)nn2)CC1,0,6.1*,4,9,0,4
O=C(NNC(=O)C12CC3CC(C1)CC(c1ccccc1)(C3)C2)c1ccncc1,0,6.0*,-2,2,0,0
N[C@H](Cc1ccccc1)c1nc2ccc(-c3ccncc3)cc2[nH]1,-1,0,24,17,·,·
NC(=O)c1ccc(-c2nc3ccc(C(=O)NCCOc4ccccc4)cc3s2)cc1,0,5.7*,-2,-33,0,-3
CCNc1nc2ccc(C(=O)NCCc3ccc(O)cc3)cc2s1,0,-1,-4,-7,·,·
CCOC(=O)C1=C(C)NC(=O)NC1c1ccc(C(F)(F)F)cc1 (stereo not drawn),0,2,11,-2,·,·
O=C(Cc1ccc(N2CCC(NCc3cccc(-n4cccn4)c3)CC2)cc1)N1CCCC1,0,-1,-9,0,·,·
C=CCOc1ccc(/C=N/NC(=O)CSc2nc(C)cc(C)n2)cc1,0,3,14,11,·,·
O=C1COc2cc(-c3c(NC4CCCCC4)c(=O)c3=O)ccc2N1,0,14*,4,-6,0,-2
Cc1c(-c2ccc(Cl)cc2)[n+]2c(n1-c1ccccc1)SCCC2,0,0,-3,22,·,·
O=C(CNC(=O)c1cccs1)OCc1c(Cl)cccc1Cl,0,5.4*,-8,1,0,-3
CSCCC(NC(=O)C1CCC(C)CC1)C(=O)NCc1ccccn1 (stereo not drawn),0,5.0*,3,2,-1,6
O=C(CCC(=O)Nc1ccc(Br)cc1)N/N=C/c1cccs1,0,6.0*,-2,-6,0,-18
CC1(C)C(=O)Nc2ccccc2N1C(=O)COC(=O)c1ccc([N+](=O)[O-])o1,0,5.7*,-3,3,-1,1
CCCN1C(=O)CC(c2ccco2)Sc2ccccc21 (stereo not drawn),0,5.3*,4,1,-1,-1
CCCC(C)C(=O)N1CCN(c2ccc(F)cc2)CC1 (stereo not drawn),0,1,6,3,·,·
CCN(CC)c1ccc(NC(=O)C2CC3CCCN3C23C(=O)N(C)c2ccccc23)c(C)c1 (stereo not drawn),0,0,5,-6,·,·
